# From publication PMC7862700, “An all-to-all approach to the identification of sequence-specific readers for epigenetic DNA modifications on cytosine”
# Tests used:
# Experiment in all cases: DAPPL (digital affinity profiling via proximity ligation, sequencing); 10 mM Tris-HCl pH 7.5, 50 mM NaCl, 1 mM DTT, 4% glycerol, room temperature, 30 min; GST-TFs on glutathione beads, 16-mer random dsDNA library, 0.1% formaldehyde crosslink after washing; high values mean tight binding
# FEV = molecular target: T1, FEV (Homo sapiens, UniProt Q99581 1-238); settings: protein: recombinant; tags: N-terminal GST; dsDNA, one strand shown
# T1 sequence: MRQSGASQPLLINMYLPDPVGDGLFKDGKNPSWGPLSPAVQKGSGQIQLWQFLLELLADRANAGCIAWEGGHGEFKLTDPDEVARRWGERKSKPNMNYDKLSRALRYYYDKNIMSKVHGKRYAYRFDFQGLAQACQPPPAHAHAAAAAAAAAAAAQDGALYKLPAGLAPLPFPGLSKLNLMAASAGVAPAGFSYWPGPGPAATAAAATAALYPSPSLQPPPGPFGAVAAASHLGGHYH
# Procedure, shortened: (§1)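 Binding signal is defined as a hexamer's read frequency for one factor over its frequency for the tag-only sample. To obtain reads, GST-fused human transcription factors were expressed in yeast, captured on glutathione beads, barcoded with DNA and pooled with that sample. Pools met 200 nmole of a 16-mer random double-stranded DNA library in Tris/NaCl/DTT/glycerol buffer for 30 min at room temperature before washing, 0.1% formaldehyde crosslinking, proximity ligation (BsaI/T4 ligase, 1 h, 37 °C), PCR and Illumina NextSeq500 sequencing.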
# ETV5 = ETV5 (Homo sapiens, UniProt P41161 1-510); settings: protein: recombinant; tags: N-terminal GST; dsDNA, one strand shown
# Procedure, shortened: as §1
# HSF1 = HSF1 (Homo sapiens, UniProt Q00613 1-529); settings: protein: recombinant; tags: N-terminal GST; chain copies: 3; dsDNA, one strand shown
# Procedure, shortened: as §1
# SPIC = molecular target: T2, SPIC (Homo sapiens, UniProt Q8N5J4 1-248); settings: protein: recombinant; tags: N-terminal GST; dsDNA, one strand shown
# T2 sequence: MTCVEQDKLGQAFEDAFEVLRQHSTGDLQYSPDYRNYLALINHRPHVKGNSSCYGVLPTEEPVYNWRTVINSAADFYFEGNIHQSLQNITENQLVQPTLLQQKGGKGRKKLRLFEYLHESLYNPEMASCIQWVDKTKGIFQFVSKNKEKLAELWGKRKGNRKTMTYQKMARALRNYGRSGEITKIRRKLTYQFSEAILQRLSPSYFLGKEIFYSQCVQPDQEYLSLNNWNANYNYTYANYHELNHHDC
# Procedure, shortened: as §1
# ELF4 = ELF4 (Homo sapiens, UniProt Q99607 1-663); settings: protein: recombinant; tags: N-terminal GST; dsDNA, one strand shown
# Procedure, shortened: as §1
# ELK4 = molecular target: T3, ELK4 (Homo sapiens, UniProt P28324-2 1-405); settings: protein: recombinant; tags: N-terminal GST; dsDNA, one strand shown
# T3 sequence: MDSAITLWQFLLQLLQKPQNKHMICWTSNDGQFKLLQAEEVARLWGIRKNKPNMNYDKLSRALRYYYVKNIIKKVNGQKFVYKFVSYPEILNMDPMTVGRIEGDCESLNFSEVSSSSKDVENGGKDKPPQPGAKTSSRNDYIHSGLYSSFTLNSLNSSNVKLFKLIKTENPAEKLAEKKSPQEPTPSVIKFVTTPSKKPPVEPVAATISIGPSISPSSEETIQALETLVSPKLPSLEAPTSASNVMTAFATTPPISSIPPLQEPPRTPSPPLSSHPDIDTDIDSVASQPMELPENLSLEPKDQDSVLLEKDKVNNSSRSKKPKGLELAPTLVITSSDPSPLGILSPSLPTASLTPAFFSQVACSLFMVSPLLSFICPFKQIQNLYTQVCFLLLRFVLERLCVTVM
# Procedure, shortened: as §1
# ETV2 = molecular target: T4, ETV2 (Homo sapiens, UniProt O00321 1-342); settings: protein: recombinant; tags: N-terminal GST; dsDNA, one strand shown
# T4 sequence: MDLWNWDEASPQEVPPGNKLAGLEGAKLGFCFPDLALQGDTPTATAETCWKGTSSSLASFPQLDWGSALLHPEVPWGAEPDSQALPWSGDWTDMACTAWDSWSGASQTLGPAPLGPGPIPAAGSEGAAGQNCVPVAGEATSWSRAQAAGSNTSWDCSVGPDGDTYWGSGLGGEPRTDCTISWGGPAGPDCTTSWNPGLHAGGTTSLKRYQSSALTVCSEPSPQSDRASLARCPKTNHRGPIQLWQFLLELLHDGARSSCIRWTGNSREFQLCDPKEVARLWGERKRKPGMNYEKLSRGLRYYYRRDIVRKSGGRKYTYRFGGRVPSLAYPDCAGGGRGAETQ
# Procedure, shortened: as §1
# ELF3 = molecular target: T5, ELF3 (Homo sapiens, UniProt P78545 1-371); settings: protein: recombinant; tags: N-terminal GST; dsDNA, one strand shown
# T5 sequence: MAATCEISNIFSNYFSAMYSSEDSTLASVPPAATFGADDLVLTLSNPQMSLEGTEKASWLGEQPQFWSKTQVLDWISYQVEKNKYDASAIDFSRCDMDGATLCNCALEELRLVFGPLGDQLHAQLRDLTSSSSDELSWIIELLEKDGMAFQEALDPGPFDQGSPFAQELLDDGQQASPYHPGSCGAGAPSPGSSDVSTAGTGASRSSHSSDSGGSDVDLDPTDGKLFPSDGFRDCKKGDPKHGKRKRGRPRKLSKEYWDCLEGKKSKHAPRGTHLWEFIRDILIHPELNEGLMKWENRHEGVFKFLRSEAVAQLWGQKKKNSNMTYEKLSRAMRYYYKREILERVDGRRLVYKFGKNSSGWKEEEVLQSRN
# Procedure, shortened: as §1
# CRX = CRX (Homo sapiens, UniProt O43186 1-299); settings: protein: recombinant; tags: N-terminal GST; dsDNA, one strand shown
# Procedure, shortened: as §1
# ETV1 = ETV1 (Homo sapiens, UniProt P50549 1-477); settings: protein: recombinant; tags: N-terminal GST; dsDNA, one strand shown
# Procedure, shortened: as §1
# ERF = molecular target: T6, ERF (Homo sapiens, UniProt P50548 1-548); settings: protein: recombinant; tags: N-terminal GST; dsDNA, one strand shown
# T6 sequence: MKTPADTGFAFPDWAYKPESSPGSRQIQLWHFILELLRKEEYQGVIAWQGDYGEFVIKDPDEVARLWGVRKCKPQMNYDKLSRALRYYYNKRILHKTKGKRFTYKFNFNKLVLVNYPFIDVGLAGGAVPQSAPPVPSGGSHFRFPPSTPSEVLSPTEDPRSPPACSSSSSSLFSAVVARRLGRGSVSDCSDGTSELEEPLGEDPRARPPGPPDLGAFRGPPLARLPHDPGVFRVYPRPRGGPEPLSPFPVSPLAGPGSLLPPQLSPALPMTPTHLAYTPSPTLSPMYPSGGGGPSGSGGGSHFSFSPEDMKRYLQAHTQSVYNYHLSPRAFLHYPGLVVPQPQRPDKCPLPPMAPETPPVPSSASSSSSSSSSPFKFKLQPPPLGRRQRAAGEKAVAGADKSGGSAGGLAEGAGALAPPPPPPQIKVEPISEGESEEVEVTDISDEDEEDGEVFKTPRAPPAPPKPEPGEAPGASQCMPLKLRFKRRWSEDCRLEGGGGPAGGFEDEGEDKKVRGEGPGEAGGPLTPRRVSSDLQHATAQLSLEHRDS
# Procedure, shortened: as §1
# ETV3L = molecular target: T7, ETV3L (Homo sapiens, UniProt Q6ZN32 1-361); settings: protein: recombinant; tags: N-terminal GST; dsDNA, one strand shown
# T7 sequence: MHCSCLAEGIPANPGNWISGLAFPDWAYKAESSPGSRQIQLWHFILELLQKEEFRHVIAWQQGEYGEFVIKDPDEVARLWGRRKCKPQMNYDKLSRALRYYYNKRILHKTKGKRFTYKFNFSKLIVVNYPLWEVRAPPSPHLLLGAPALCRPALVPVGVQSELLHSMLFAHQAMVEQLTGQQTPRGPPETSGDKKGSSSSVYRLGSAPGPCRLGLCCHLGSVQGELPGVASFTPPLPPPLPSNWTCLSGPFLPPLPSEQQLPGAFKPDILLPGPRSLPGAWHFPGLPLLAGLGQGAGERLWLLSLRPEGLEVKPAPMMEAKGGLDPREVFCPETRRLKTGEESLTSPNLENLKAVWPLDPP
# Procedure, shortened: as §1
# ETS2 = molecular target: T8, ETS2 (Homo sapiens, UniProt P15036 1-469); settings: protein: recombinant; tags: N-terminal GST; dsDNA, one strand shown
# T8 sequence: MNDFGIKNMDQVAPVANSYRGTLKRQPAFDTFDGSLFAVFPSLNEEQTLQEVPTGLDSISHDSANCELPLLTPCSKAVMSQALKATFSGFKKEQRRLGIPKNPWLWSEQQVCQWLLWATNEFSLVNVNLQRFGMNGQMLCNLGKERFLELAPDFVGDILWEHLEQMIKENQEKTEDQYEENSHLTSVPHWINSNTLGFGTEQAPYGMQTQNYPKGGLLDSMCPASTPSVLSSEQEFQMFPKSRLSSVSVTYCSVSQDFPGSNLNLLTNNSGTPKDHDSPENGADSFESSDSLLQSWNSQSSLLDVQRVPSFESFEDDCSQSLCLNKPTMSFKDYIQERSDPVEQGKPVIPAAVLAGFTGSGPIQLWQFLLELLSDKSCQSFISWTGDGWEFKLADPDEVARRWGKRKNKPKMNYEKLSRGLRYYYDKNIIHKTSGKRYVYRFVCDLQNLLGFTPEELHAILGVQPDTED
# Procedure, shortened: as §1
# SPDEF = molecular target: T9, SPDEF (Homo sapiens, UniProt O95238 1-335); settings: protein: recombinant; tags: N-terminal GST; dsDNA, one strand shown
# T9 sequence: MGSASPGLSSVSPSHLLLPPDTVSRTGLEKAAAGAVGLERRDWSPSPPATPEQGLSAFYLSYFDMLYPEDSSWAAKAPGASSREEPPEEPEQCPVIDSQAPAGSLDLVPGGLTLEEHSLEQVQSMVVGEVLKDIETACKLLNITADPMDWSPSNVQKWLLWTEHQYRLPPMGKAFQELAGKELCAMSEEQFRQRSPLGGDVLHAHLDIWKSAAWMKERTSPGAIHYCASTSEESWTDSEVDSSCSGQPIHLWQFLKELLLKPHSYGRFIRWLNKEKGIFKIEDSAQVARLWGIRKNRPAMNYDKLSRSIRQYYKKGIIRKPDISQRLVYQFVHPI
# Procedure, shortened: as §1
# ETV7 = molecular target: T10, ETV7 (Homo sapiens, UniProt Q9Y603 1-341); settings: protein: recombinant; tags: N-terminal GST; dsDNA, one strand shown
# T10 sequence: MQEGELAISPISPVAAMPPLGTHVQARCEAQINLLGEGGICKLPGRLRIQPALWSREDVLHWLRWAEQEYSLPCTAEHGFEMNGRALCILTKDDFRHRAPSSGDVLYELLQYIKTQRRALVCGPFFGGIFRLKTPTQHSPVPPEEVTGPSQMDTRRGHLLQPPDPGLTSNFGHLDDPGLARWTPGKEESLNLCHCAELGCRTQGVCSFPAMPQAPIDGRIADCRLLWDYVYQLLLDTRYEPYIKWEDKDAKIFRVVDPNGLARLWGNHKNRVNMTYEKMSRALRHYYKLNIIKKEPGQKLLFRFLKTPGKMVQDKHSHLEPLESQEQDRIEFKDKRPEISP
# Procedure, shortened: as §1
# ELF5 = molecular target: T11, ELF5 (Homo sapiens, UniProt Q9UKW6-2 1-255); settings: protein: recombinant; tags: N-terminal GST; dsDNA, one strand shown
# T11 sequence: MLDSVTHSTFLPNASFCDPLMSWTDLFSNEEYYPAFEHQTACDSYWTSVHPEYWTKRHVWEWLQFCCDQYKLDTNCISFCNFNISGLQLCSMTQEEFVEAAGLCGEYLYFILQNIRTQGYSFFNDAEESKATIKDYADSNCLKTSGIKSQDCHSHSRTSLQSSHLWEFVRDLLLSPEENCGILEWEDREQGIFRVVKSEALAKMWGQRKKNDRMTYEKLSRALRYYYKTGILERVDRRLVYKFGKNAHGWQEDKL
# Procedure, shortened: as §1
# ETV3 = molecular target: T12, ETV3 (Homo sapiens, UniProt P41162-2 1-143); settings: protein: recombinant; tags: N-terminal GST; dsDNA, one strand shown
# T12 sequence: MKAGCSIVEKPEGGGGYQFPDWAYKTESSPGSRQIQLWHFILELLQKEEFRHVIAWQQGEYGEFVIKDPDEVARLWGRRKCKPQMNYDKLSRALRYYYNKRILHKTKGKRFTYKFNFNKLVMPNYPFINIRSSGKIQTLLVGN
# Procedure, shortened: as §1
# ETV6 = ETV6 (Homo sapiens, UniProt P41212 1-452); settings: protein: recombinant; tags: N-terminal GST; dsDNA, one strand shown
# Procedure, shortened: as §1
# Sequence of HSF1 (Q00613 whole entry): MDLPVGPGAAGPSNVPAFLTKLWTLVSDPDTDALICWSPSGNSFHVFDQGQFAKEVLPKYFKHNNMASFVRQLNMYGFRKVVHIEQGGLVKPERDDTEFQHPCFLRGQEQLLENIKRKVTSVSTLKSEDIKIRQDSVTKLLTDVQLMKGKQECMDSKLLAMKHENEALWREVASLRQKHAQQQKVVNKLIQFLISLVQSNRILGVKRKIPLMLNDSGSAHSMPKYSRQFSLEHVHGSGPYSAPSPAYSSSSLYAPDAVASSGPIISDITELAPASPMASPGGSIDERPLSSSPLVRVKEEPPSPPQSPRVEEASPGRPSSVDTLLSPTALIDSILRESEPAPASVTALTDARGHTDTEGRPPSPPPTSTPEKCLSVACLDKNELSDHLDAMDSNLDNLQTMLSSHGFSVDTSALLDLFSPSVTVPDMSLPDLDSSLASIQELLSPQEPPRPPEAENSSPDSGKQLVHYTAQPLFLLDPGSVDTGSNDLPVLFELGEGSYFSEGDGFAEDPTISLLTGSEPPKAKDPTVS
# Sequence of ETV6 (P41212 whole entry): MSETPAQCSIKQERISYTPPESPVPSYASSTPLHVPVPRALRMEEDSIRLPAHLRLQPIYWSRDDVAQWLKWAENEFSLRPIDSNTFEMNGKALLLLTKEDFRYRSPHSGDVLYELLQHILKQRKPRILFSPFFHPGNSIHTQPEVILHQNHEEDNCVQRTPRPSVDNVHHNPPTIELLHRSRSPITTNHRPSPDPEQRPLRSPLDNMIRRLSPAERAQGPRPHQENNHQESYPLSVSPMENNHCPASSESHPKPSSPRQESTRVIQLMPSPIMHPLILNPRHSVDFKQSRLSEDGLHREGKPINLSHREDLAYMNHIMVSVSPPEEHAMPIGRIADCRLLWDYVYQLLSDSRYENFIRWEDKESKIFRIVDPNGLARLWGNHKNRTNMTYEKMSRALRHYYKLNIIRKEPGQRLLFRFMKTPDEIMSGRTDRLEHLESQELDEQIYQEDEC
# Sequence of ELF4 (Q99607 whole entry): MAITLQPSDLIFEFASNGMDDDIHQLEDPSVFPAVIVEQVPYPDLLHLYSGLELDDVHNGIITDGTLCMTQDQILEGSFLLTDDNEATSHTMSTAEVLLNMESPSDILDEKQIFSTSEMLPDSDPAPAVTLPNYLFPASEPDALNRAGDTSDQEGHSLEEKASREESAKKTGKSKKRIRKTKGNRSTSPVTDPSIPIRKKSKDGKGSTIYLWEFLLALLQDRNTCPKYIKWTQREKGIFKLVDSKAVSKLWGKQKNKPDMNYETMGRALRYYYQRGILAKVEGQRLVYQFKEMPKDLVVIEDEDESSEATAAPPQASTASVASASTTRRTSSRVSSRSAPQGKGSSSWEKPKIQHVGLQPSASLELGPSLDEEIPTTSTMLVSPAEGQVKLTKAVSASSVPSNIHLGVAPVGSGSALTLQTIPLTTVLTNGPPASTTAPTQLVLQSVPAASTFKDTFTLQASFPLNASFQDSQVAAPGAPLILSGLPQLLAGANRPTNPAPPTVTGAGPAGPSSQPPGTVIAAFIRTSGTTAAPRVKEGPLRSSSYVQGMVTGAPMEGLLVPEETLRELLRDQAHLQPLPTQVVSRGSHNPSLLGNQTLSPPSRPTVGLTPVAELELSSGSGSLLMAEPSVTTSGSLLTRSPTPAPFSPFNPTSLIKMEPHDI
# Sequence of CRX (O43186 whole entry): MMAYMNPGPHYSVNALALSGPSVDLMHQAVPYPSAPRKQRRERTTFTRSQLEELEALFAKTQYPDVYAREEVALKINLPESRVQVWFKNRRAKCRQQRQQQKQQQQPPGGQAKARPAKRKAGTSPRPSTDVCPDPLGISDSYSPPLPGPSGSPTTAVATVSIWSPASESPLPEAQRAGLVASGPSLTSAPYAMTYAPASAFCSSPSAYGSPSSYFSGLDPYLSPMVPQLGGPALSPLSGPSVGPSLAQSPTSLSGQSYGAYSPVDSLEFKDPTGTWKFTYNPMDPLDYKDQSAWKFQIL
# Sequence of ETV5 (P41161 whole entry): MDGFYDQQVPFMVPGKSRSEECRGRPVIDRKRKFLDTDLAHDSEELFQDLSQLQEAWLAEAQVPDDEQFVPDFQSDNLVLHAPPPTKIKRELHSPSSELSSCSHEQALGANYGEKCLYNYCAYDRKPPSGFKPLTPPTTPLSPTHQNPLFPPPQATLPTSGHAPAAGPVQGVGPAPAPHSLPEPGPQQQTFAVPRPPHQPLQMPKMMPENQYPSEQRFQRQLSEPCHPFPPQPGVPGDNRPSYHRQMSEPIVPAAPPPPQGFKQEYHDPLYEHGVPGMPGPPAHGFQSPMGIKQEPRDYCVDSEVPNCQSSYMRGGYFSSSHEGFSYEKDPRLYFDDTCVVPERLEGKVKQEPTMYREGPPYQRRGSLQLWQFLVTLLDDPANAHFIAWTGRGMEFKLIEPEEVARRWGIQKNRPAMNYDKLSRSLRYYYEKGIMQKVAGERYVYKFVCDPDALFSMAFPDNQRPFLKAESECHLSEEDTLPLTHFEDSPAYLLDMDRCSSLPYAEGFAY
# Sequence of ETV1 (P50549 whole entry): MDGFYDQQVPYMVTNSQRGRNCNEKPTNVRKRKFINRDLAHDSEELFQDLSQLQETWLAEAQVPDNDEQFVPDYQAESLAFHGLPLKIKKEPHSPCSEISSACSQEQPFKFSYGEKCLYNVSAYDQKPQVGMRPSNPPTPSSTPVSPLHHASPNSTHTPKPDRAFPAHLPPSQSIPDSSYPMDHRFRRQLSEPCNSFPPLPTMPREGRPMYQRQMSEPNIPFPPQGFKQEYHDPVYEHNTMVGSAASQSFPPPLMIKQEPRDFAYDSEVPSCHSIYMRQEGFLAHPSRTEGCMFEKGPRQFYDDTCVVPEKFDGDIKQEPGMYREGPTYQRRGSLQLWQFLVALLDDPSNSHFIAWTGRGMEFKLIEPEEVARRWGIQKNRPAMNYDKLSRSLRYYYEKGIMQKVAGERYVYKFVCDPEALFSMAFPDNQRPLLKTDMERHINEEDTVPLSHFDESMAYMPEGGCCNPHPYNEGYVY
sequence,measurement,setting,value
ATGCGA,binding signal,FEV,"1.17 fold enrichment (6-mer frequency, TF over GST control)"
same,binding signal,ETV5,"1.17 fold enrichment (6-mer frequency, TF over GST control)"
same,binding signal,HSF1,"1.22 fold enrichment (6-mer frequency, TF over GST control)"
same,binding signal,SPIC,"1.26 fold enrichment (6-mer frequency, TF over GST control)"
same,binding signal,ELF4,"1.29 fold enrichment (6-mer frequency, TF over GST control)"
same,binding signal,ELK4,"1.33 fold enrichment (6-mer frequency, TF over GST control)"
same,binding signal,ETV2,"1.34 fold enrichment (6-mer frequency, TF over GST control)"
same,binding signal,ELF3,"1.31 fold enrichment (6-mer frequency, TF over GST control)"
same,binding signal,CRX,"1.27 fold enrichment (6-mer frequency, TF over GST control)"
same,binding signal,ETV1,"1.16 fold enrichment (6-mer frequency, TF over GST control)"
same,binding signal,ERF,"1.16 fold enrichment (6-mer frequency, TF over GST control)"
same,binding signal,ETV3L,"1.24 fold enrichment (6-mer frequency, TF over GST control)"
same,binding signal,ETS2,"1.19 fold enrichment (6-mer frequency, TF over GST control)"
same,binding signal,SPDEF,"1.18 fold enrichment (6-mer frequency, TF over GST control)"
same,binding signal,ETV7,"1.28 fold enrichment (6-mer frequency, TF over GST control)"
same,binding signal,ELF5,"1.16 fold enrichment (6-mer frequency, TF over GST control)"
same,binding signal,ETV3,"1.32 fold enrichment (6-mer frequency, TF over GST control)"
same,binding signal,ETV6,"1.23 fold enrichment (6-mer frequency, TF over GST control)"
